# High-throughput results as filed in PubChem BioAssay.
# Many of the other results were omitted from the sample, so hits are more common in it than they were.
# Dicer processing: inhibitors of human Dicer processing of pre-microRNA | Q9UPY3 | cat-ELCCA pre-miR-21 Dicer processing, chemiluminescence; stronger effect = higher value | z-score at 25 µM | 6% of 47,000 active | AID 1347074; in the data active = z-score above about 3, passing the limit was not always enough;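 note: plate controls were vehicle for no effect and no enzyme for full effect; higher signal means more uncleaved substrate so more Dicer inhibition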
# Target sequence (Q9UPY3 whole entry, looked up): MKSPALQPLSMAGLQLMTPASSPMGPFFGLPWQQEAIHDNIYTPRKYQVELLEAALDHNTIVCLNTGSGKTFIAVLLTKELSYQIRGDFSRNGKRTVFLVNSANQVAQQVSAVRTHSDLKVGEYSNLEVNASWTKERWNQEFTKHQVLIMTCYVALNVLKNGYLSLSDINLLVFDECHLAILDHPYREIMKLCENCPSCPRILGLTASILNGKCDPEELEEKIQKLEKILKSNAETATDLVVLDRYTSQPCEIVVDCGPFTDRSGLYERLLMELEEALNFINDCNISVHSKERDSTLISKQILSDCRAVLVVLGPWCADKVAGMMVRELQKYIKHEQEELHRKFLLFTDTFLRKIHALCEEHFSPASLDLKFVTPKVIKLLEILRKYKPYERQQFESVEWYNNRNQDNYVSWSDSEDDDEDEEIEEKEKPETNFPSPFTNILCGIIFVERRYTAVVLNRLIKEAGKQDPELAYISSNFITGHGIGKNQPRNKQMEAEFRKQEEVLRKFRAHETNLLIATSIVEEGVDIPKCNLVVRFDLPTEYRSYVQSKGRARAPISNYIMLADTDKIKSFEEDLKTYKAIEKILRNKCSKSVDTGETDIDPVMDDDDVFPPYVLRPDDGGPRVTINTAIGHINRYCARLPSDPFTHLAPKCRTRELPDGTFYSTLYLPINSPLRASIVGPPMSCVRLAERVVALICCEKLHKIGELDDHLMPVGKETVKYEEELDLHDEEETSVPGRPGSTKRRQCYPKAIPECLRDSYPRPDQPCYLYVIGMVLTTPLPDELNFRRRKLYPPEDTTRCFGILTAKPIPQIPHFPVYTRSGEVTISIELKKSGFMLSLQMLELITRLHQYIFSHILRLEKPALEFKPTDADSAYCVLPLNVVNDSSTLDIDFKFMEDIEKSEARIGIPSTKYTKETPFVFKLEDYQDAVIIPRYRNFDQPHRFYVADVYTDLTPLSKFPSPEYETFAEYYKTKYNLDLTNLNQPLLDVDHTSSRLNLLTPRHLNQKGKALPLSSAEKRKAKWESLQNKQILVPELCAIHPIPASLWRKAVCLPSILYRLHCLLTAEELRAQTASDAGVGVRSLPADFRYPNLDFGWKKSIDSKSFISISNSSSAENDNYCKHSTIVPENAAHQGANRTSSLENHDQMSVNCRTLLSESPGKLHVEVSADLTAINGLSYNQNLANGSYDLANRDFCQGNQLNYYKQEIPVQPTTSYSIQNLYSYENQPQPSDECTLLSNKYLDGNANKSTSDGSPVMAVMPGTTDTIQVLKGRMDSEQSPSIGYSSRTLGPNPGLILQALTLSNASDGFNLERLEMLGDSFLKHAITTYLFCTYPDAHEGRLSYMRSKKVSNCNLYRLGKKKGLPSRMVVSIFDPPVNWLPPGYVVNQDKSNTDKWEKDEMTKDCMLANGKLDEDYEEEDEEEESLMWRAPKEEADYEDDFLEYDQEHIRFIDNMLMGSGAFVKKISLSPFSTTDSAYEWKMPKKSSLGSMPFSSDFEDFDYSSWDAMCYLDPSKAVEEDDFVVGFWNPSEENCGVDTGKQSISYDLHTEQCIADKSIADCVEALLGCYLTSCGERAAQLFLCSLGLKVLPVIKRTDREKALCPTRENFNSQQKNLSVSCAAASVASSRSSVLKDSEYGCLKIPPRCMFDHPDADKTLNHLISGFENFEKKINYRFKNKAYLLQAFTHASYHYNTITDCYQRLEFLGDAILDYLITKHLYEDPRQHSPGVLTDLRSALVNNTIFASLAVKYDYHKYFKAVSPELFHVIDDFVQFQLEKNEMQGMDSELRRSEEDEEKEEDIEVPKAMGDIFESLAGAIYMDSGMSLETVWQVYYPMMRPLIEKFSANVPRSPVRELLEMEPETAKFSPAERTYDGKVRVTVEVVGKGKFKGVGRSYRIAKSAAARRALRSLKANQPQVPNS
# An asterisk follows results filed as active.
SMILES,Dicer processing
Cc1oc2ccc(NS(=O)(=O)c3ccc(Cl)cc3)cc2c1C(=O)OC(C)C,1.7
ONC(=Nc1ccc(C(F)(F)F)cc1)c1c(F)cccc1F,0.5
COc1cc(C(SCC(=O)O)SCC(=O)O)cc(OC)c1OC,-0.07
Fc1ccc(C2CC(c3cccc4ccccc34)n3ncnc3N2)cc1 (stereo not given),0.25
CN(C)S(=O)(=O)N(Cc1ccc(C(C)(C)C)cc1)c1ccccc1,-1.4
O=C(Nc1c[nH]c(=O)[nH]c1=O)c1cccc(Br)c1,0.09
N#Cc1ccc(-c2ccc3c(c2)OCCO3)[nH]c1=S,0.46
O=C(Nc1sc2c(c1C(=O)Nc1ccccc1)CCCCC2)c1cccs1,1.5
C=CCNc1nc(C)nc2c1sc1nc3c(cc12)COC(C)(C)C3,1.8
COc1ccc(C(C)C)cc1S(=O)(=O)n1ccnc1,-0.22
CC(=O)Oc1ccc(C2C(C(=O)OCC(C)C)=C(C)NC3=C2C(=O)CC(c2cccs2)C3)cc1 (stereo not given),0.7
Cn1c(Sc2ncc(C#N)c(N)n2)nnc1-c1ccncc1,1.5
Cc1cc(C)c(SCCC(=O)N2CCN(c3ncc(C(F)(F)F)cc3Cl)CC2)c(C)c1,-3.2
Cn1nc(OS(=O)(=O)c2ccc(Cl)cc2Cl)cc1C(F)(F)F,-0.78
O=C(c1nc2ncccn2n1)N1CCc2ccccc2C1,2
COc1ccc(C(=O)CC2(O)C(=O)N(C)c3ccccc32)cc1OC (stereo not given),-0.13
O=C(NCCCN1CCN(Cc2ccccc2)CC1)c1cn2cc(C(F)(F)F)cc(Cl)c2n1,-1.3
O=C(CNC1CCCCC1)Nc1cc(Cl)cc(Cl)c1,-0.25
CC1CC(NC(=S)NCc2csc3ccccc23)CC(C)(C)C1 (stereo not given),-1
O=[N+]([O-])c1cc(Cl)ccc1Sc1ccccn1,0.16
CC(C)(C)C(=O)Nc1cccc(C(F)(F)F)c1C(=O)O,1.1
Cc1ccc(Cl)cc1N1CC(O)=C(c2nc3ccccc3c(=O)[nH]2)C1=N,-1.7
COc1ccc(N=C(N)N=C(N)N)cc1,6.3*
O=S(=O)(NCc1ccccc1)c1cccc(S(=O)(=O)c2ccc(Br)cc2)c1,2.4
O=C(CN1C(=O)CSC1=O)Nc1ccc(F)cc1,-0.18
SMILES,Dicer processing
CCc1ccc(C(=O)CSc2nc3nc(C)cc(C)c3c(=O)[nH]2)cc1,0.63
COc1ccc(-c2cc(C(=O)O)c3ccccc3n2)c(OC)c1,4.5*
CCOC(=O)c1c(NC(=S)NCc2ccccc2)sc2c1CCC(C)C2 (stereo not given),-0.88
Cc1nn(-c2cccc(Cl)c2)c2oc(=O)cc(C(F)(F)F)c12,-4
S=c1[nH]c2cc(Cl)cc(Cl)c2o1,-0.92
COc1ccc(Oc2c(C)oc3cc(OC(=O)N4CCOCC4)ccc3c2=O)cc1,0.19
CCn1cc(C(=O)N/N=C/c2ccc(Cl)cc2)c(=O)c2cc(C(F)(F)F)ccc21,-0.93
CCCCNC(=O)NC1Cc2ccccc2C1,-0.91
CCN(C(=O)c1ccc([N+](=O)[O-])o1)c1ccccc1,1.4
Cc1nnc(N2C(=O)c3oc4ccccc4c(=O)c3C2c2cccc(Br)c2)s1 (stereo not given),0.8
CCC(C)C(=O)Nc1ncc2c(n1)CC(c1ccc(C(C)C)cc1)CC2=O (stereo not given),0.71
O=C1CCSC2=C1CS(=O)(=O)c1ccc(Cl)cc12,0.3
COc1ccc(NC(=O)c2ccc3ncccc3c2)cc1,-2.5
CN(C)CC(=O)Nc1nc(-c2ccc(Cl)cc2)cs1,-1.2
COc1ccc(N2C(=O)N(c3ccc(OC)cc3)C3CS(=O)(=O)CC32)cc1 (stereo not given),3.9*
CN1C(=O)C2(/C(=C(/O)c3ccccc3)C(=O)C(=O)N2CC2CCCO2)c2ccccc21 (stereo not given),1.5
O=C1CC(C(=O)Nc2cccc(F)c2)n2c(nc3ccccc32)N1 (stereo not given),-0.23
Cc1cc2n(n1)C(c1ccccc1Cl)Nc1c(C)cccc1-2 (stereo not given),5.9*
COc1ccccc1-n1c(SCC(N)=O)nc2c(c1=O)C1(CCCCC1)Cc1ccccc1-2,3.2*
CCOC(=O)/C(C)=N/Nc1cc(C)cc(C)c1,0.41
Cc1ccc(NC(=S)Nc2ccccc2N)c(C)c1,7*
CCOC(=O)c1sc(NC(C)=O)nc1C,4.3*
C=CCOc1ccc(C2N3CC4(C)CN2CC(C)(C3)C4)cc1 (stereo not given),2.5
CCN(CC)CCn1c(NCc2ccccn2)nc2ccccc21,1.7
CSC1=NC(C)(C)CCC(C)(C)N1,-0.69
SMILES,Dicer processing
COc1ccc(-c2cnc3c(-c4ccccc4)c(C)nn3c2N)cc1OC,0.88
O=C(Cn1nc(-c2ccc(Cl)cc2)c2ccccc2c1=O)c1ccccc1,-0.85
COc1ccc(C2Oc3c(OC)cccc3C3CC(c4ccccc4O)=NN32)c(OC)c1 (stereo not given),3.7
Cc1ccc(-c2nc(NCCCN(C)C)c3ccccc3n2)cc1,7.8
Cc1ccc(S(=O)(=O)Nc2cc(Cl)c(O)cc2C)cc1,4.3*
C=CCSc1nnc2[nH]c(=O)cc(N)n12,5.2*
COC(=O)CSc1nc2ccc(Cl)cc2s1,0.92
C/C(=N\NC1=NCCN1)c1ccc(Br)cc1,-0.75
CCOC(=O)C1(C)C(Br)=C(Nc2ccc(Cl)cc2)C(=O)N1c1ccccc1 (stereo not given),1.2
C=CCOc1ccc(C2c3c(oc4ccccc4c3=O)C(=O)N2Cc2ccc3c(c2)OCO3)cc1 (stereo not given),0.4
O=C(Nc1ccccc1)n1nccc1-c1ccc([N+](=O)[O-])cc1Cl,0.61
O=[N+]([O-])C1=Cc2cc(Cl)cc(Cl)c2OC1c1ccc(F)cc1 (stereo not given),5.2*
O=C1CC(c2ccccc2)CC(O)=C1C=Nc1ccccc1Cl (stereo not given),1.8
CCOc1ccccc1NC(=O)Nc1ccc(OC)nc1,3.8*
O=C(CC1CC(=O)Oc2ccccc21)Nc1nccs1 (stereo not given),3.8*
COc1cccc(N2CC(=O)N(NC(=O)NC3CCCCC3)CC2=O)c1,2.8
Cc1cc(C)cc(SCC(=O)NNC(=O)COc2ccc(C)c3c2CCC3)c1,-0.1
CSc1sc(-c2ccnc(SCc3c(Cl)cccc3Cl)n2)c2c1C(=O)CCC2,3.5*
CCOC(=O)CCCSc1nc(N)c2c3c(sc2n1)CCCC3,3.1*
Fc1ccc(Nc2ncnc3nc[nH]c23)cc1F,-2.2
NS(=O)(=O)c1ccc(-n2nc(C(F)(F)F)cc2-c2cccs2)cc1,7
Nc1nc(SCC(=O)c2ccc(Cl)cc2)nc2sc3c(c12)CCCCC3,-1.4
CCCn1c(NCc2nc3ccccc3n2C)nc2ccccc21,0.58
CCN(/C=C/c1nnnn1-c1ccc(Cl)cc1)c1ccccc1,3.2*
O=C1CCC(=O)N1c1nccs1,3.2*
SMILES,Dicer processing
O=[N+]([O-])c1ccc(Oc2n[nH]c3ccccc23)nc1,0.34
Cc1ccccc1NC(=O)Nc1cc(-c2ccccc2)nn1C,3
CCc1ccc(CN2CCC(N3CCN(CCO)CC3)CC2)cc1,0.59
COCCOC(=O)c1c(C)oc2ccc(OC(=O)C(C)(C)C)cc12,7.3
O=C(CSc1nc2ccccc2nc1SCC(=O)N1CCOCC1)N1CCOCC1,1.5
COc1cc(C2c3c(oc4cc(C)c(C)cc4c3=O)C(=O)N2c2ccc(C)cn2)ccc1O (stereo not given),15*
O=C(Nc1nc2c(Br)cc(Br)cc2c(=O)s1)c1cccs1,0.71
O=C(CCSc1cccs1)Nc1ccc(Cl)cc1,-0.96
N#Cc1nc(COc2ccccc2Cl)oc1NCCN1CCOCC1,-0.01
Cc1cc(-c2csc(=S)n2Nc2ccccc2)ccc1Cl,-0.71
